This experiment relates to Trichoderma virens ATCC 9645. Kind of experiment: growth yield (OD600) with compound + IPBC relative to untreated control; higher = less growth inhibition. To be noted: compound concentration: 100 uM, IPBC concentration: 200 ng/ml. A digest of the protocol: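 Trichoderma virens ATCC 9645 spores, from potato dextrose agar plates grown for 7 days, were brought to 15,000 spores ml^−1 in potato dextrose broth and dispensed as 100 μl aliquots into 96-well plates. Each aliquot received library compounds at 100 μM final, with or without a biocide at 200 ng ml^−1, before growth at 30 °C and OD600 readings on a BioTek EL800 at 40 h and 72 h. Growth is expressed relative to the control containing neither agent and represents means of duplicate screens.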

Drawing on the supplement of paper PMC8007513, this text covers growth yield for 41 compounds.

Where a name gives a salt, the structure may show the parent alone. ± gives the standard error. The campaign covered roughly 1,300 compounds. About 130 (10%) showed an effect of 50% or more. Many of the other results were omitted from the sample, so strong results are more common in it than they were.

Turning to `Cc1cc(CC(=O)O)n(C)c1C(=O)c1ccc(Cl)cc1` [Zomepirac sodium salt] + CCCCNC(=O)OCC#CI [3-iodo-2-propynyl butylcarbamate (IPBC)], the growth yield worked out at 89.59 ± 0.64% (40 h) and 92.4 ± 2.2% (72 h).
Consider `CNCC[C@@H](Oc1ccccc1C)c1ccccc1` [Tomoxetine hydrochloride] + CCCCNC(=O)OCC#CI [3-iodo-2-propynyl butylcarbamate (IPBC)], for which the growth yield by setting is: (40 h) 78.31 ± 0.48%; (72 h) 87.89 ± 0.84%.
For `CN1CCN(C2=Nc3cc(Cl)ccc3Nc3ccccc32)CC1` [Clozapine] + CCCCNC(=O)OCC#CI [3-iodo-2-propynyl butylcarbamate (IPBC)], in that order: 65.6 ± 2.7% and 93.8 ± 2.7%.
For `CC(CCc1ccccc1)NC(C)C(O)c1ccc(O)cc1` (configuration not stated) [Nylidrin] + CCCCNC(=O)OCC#CI [3-iodo-2-propynyl butylcarbamate (IPBC)], in that order: 95.3 ± 2.9% and 96.59 ± 0.1%.
The corresponding values for `CCCCCCCCNC(C)C(O)c1ccc(SC(C)C)cc1` (configuration not stated) [Suloctidil] + CCCCNC(=O)OCC#CI [3-iodo-2-propynyl butylcarbamate (IPBC)] are 5.08 ± 0.32% and 33.1 ± 2.5%.
As for `CC(NCCc1ccc(O)cc1)C(O)c1ccc(O)cc1` (configuration not stated) [Ritodrine hydrochloride] + CCCCNC(=O)OCC#CI [3-iodo-2-propynyl butylcarbamate (IPBC)], the growth yield by setting is: (40 h) 83.07 ± 0.16%; (72 h) 92.4 ± 0.32%.
Consider `OCCN1C[C@H](O)[C@@H](O)[C@H](O)[C@H]1CO` [Miglitol] + CCCCNC(=O)OCC#CI [3-iodo-2-propynyl butylcarbamate (IPBC)], for which the growth yield was found to be 90.1 ± 9.1% (40 h) and 93 ± 4.5% (72 h).
For `CCOC(=O)c1ccc(C#Cc2ccc3c(c2)C(C)(C)CCS3)nc1` [Tazarotene] + CCCCNC(=O)OCC#CI [3-iodo-2-propynyl butylcarbamate (IPBC)], in that order: 81.2 ± 2.7% and 91.6 ± 1.4%.
The corresponding values for `C#CCN[C@@H]1CCc2ccccc21` [Rasagiline] + CCCCNC(=O)OCC#CI [3-iodo-2-propynyl butylcarbamate (IPBC)] are 84.5 ± 1.3% and 85.6 ± 1.1%.
For `O=C(CCCN1CCC(O)(c2ccc(Cl)cc2)CC1)c1ccc(F)cc1` [Haloperidol] + CCCCNC(=O)OCC#CI [3-iodo-2-propynyl butylcarbamate (IPBC)], the growth yield is, setting by setting: (40 h) 10.2 ± 1.9%; (72 h) 60.4 ± 4.4%.
In the case of `O=C(CCCN1CCC2(CC1)C(=O)NCN2c1ccccc1)c1ccc(F)cc1` [Spiperone] + CCCCNC(=O)OCC#CI [3-iodo-2-propynyl butylcarbamate (IPBC)], the growth yield by setting is: (40 h) 77.8 ± 2.9%; (72 h) 90.4 ± 0.21%.
On to `O=C(CCCN1CCC(O)(c2ccc(Br)cc2)CC1)c1ccc(F)cc1` [Bromperidol] + CCCCNC(=O)OCC#CI [3-iodo-2-propynyl butylcarbamate (IPBC)], for which the growth yield reads like this: (40 h) 64.3 ± 2.1%; (72 h) 87.3 ± 1.5%.
For `CSc1nc2cc(Cl)c(Oc3cccc(Cl)c3Cl)cc2[nH]1` [Triclabendazole] + CCCCNC(=O)OCC#CI [3-iodo-2-propynyl butylcarbamate (IPBC)], in that order: 66.7 ± 3.2% and 120 ± 6.5%.
Take `O=C(O)c1cn(C2CC2)c2cc(N3CCNCC3)c(F)cc2c1=O` [Ciprofloxacin hydrochloride monohydrate] + CCCCNC(=O)OCC#CI [3-iodo-2-propynyl butylcarbamate (IPBC)]: the growth yield by setting is: (40 h) 86.2 ± 8.7%; (72 h) 91.5 ± 6.3%.
With `CCOc1nc2cccc(C(=O)OCc3oc(=O)oc3C)c2n1Cc1ccc(-c2ccccc2-c2noc(=O)[nH]2)cc1` [Azilsartan kamedoxomil] + CCCCNC(=O)OCC#CI [3-iodo-2-propynyl butylcarbamate (IPBC)], the growth yield (40 h) was 110 ± 5.1% and the growth yield (72 h) was found to be 105 ± 2.7%.
For `CN[C@@H]1[C@@H](O[C@H]2O[C@H](CO)[C@@H](N)[C@H](O)[C@H]2O)OC2C[C@@H](N)[C@@H](O[C@H]3[C@H](O)[C@@H](O)[C@H](N)C[C@@H]3N)OC2[C@@H]1O` (some centres not stated) [Apramycin] + CCCCNC(=O)OCC#CI [3-iodo-2-propynyl butylcarbamate (IPBC)], in that order: 96.6 ± 4.1% and 97.1 ± 1.5%.
The corresponding values for `CCCN(CCC)S(=O)(=O)c1ccc(C(=O)O)cc1` [Probenecid] + CCCCNC(=O)OCC#CI [3-iodo-2-propynyl butylcarbamate (IPBC)] are 81.5 ± 4.9% and 86.1 ± 0.73%.
Regarding `NC(=O)N1c2ccccc2C=Cc2ccccc21` [Carbamazepine] + CCCCNC(=O)OCC#CI [3-iodo-2-propynyl butylcarbamate (IPBC)], the growth yield by setting is: (40 h) 92.8 ± 1.9%; (72 h) 93.8 ± 1.1%.
In the case of `COc1cc2c(c(OC)c1OC)-c1ccc(OC)c(=O)cc1[C@@H](NC(C)=O)CC2` [Colchicine] + CCCCNC(=O)OCC#CI [3-iodo-2-propynyl butylcarbamate (IPBC)], the growth yield runs as follows: (40 h) 88.5 ± 6.8%; (72 h) 92.9 ± 1.7%.
Regarding `NC[C@@H]1O[C@H](O[C@H]2[C@@H](O)[C@H](O[C@@H]3[C@@H](O)[C@H](N)C[C@H](N)[C@H]3O[C@H]3O[C@H](CO)[C@@H](O)[C@H](O)[C@H]3N)O[C@@H]2CO)[C@H](N)[C@@H](O)[C@@H]1O` [Paromomycin sulfate] + CCCCNC(=O)OCC#CI [3-iodo-2-propynyl butylcarbamate (IPBC)], the growth yield is, setting by setting: (40 h) 84 ± 7.2%; (72 h) 86.5 ± 2.2%.
Regarding `COC1=C(OC)C(=O)C(CCCCCCCCCCO)=C(C)C1=O` [Idebenone] + CCCCNC(=O)OCC#CI [3-iodo-2-propynyl butylcarbamate (IPBC)], the growth yield is 49.1 ± 8.1% (40 h) and 73.9 ± 4.5% (72 h).
For `CCn1cc(C(=O)O)c(=O)c2cc(F)c(N3CCNC(C)C3)c(F)c21` (configuration not stated) [Lomefloxacin hydrochloride] + CCCCNC(=O)OCC#CI [3-iodo-2-propynyl butylcarbamate (IPBC)], in that order: 87.4 ± 8.3% and 96.3 ± 6.5%.
As to `CCCN(CCC)CCc1cccc2c1CC(=O)N2` [Ropinirole hydrochloride] + CCCCNC(=O)OCC#CI [3-iodo-2-propynyl butylcarbamate (IPBC)], the growth yield (40 h) was determined as 84.8 ± 1.3% and the growth yield (72 h) was determined as 90.61 ± 0.42%.
As to `O=C(O)c1ccccc1Nc1cccc(C(F)(F)F)c1` [Flufenamic acid] + CCCCNC(=O)OCC#CI [3-iodo-2-propynyl butylcarbamate (IPBC)], the growth yield was determined as 29.1 ± 2.1% (40 h) and 59.05 ± 0.32% (72 h).
The corresponding values for `O=C(OCCOCCO)c1ccccc1Nc1cccc(C(F)(F)F)c1` [Etofenamate] + CCCCNC(=O)OCC#CI [3-iodo-2-propynyl butylcarbamate (IPBC)] are 59.2 ± 1.4% and 94.4 ± 2.1%.
The corresponding values for `O=C(O)c1cccnc1Nc1cccc(C(F)(F)F)c1` [Niflumic acid] + CCCCNC(=O)OCC#CI [3-iodo-2-propynyl butylcarbamate (IPBC)] are 63.9 ± 2.9% and 85.2 ± 3.1%.
For `CCCc1nc(C(C)(C)O)c(C(=O)O)n1Cc1ccc(-c2ccccc2-c2nnn[nH]2)cc1` [Olmesartan] + CCCCNC(=O)OCC#CI [3-iodo-2-propynyl butylcarbamate (IPBC)], in that order: 107 ± 1.3% and 104 ± 1.4%.
For `OC(c1cc(C(F)(F)F)nc2c(C(F)(F)F)cccc12)C1CCCCN1` (configuration not stated) [Mefloquine hydrochloride] + CCCCNC(=O)OCC#CI [3-iodo-2-propynyl butylcarbamate (IPBC)], the growth yield amounted to 74.8 ± 4% (40 h) and 103 ± 3.4% (72 h).
For `O=C(O)Cc1ccc(-c2ccccc2)cc1` [Felbinac] + CCCCNC(=O)OCC#CI [3-iodo-2-propynyl butylcarbamate (IPBC)], in that order: 56.2 ± 4.1% and 91.9 ± 4.6%.
For `O=C(O)CCc1nc(-c2ccccc2)c(-c2ccccc2)o1` [Oxaprozin] + CCCCNC(=O)OCC#CI [3-iodo-2-propynyl butylcarbamate (IPBC)], in that order: 72.7 ± 4.5% and 85.47 ± 0.73%.
The corresponding values for `O=C(O)Cc1sc(-c2ccccc2)nc1-c1ccc(Cl)cc1` [Fentiazac] + CCCCNC(=O)OCC#CI [3-iodo-2-propynyl butylcarbamate (IPBC)] are 25.4% and 77.1 ± 16%.
For the compound `Nc1nc(/C(=C/CC(=O)O)C(=O)N[C@@H]2C(=O)N3C(C(=O)O)=CCS[C@H]23)cs1` [Ceftibuten] + CCCCNC(=O)OCC#CI [3-iodo-2-propynyl butylcarbamate (IPBC)], the growth yield is, setting by setting: (40 h) 92.4 ± 4.8%; (72 h) 94 ± 3.1%.
Take `CCCNC(=O)NS(=O)(=O)c1ccc(Cl)cc1` [Chlorpropamide] + CCCCNC(=O)OCC#CI [3-iodo-2-propynyl butylcarbamate (IPBC)]: the growth yield is, setting by setting: (40 h) 93.7 ± 4.1%; (72 h) 102 ± 2.2%.
The corresponding values for `CCN(CC)C(=S)SSC(=S)N(CC)CC` [Disulfiram] + CCCCNC(=O)OCC#CI [3-iodo-2-propynyl butylcarbamate (IPBC)] are 33.7 ± 3.8% and 92.4 ± 1.6%.
As for `C=CCC1(CC(C)C)C(=O)NC(=O)NC1=O` [Butalbital] + CCCCNC(=O)OCC#CI [3-iodo-2-propynyl butylcarbamate (IPBC)], the growth yield was 85.6 ± 1.4% (40 h) and 93.2 ± 0.94% (72 h).
For `COc1ccc([C@@H]2Sc3ccccc3N(CCN(C)C)C(=O)[C@@H]2OC(C)=O)cc1` [Diltiazem hydrochloride] + CCCCNC(=O)OCC#CI [3-iodo-2-propynyl butylcarbamate (IPBC)], in that order: 80.85 ± 0.48% and 88.4 ± 2.2%.
As to `CC(C)C[C@H](CN)CC(=O)O` [Pregabalin] + CCCCNC(=O)OCC#CI [3-iodo-2-propynyl butylcarbamate (IPBC)], the growth yield (40 h) worked out at 85.3 ± 0.79% and the growth yield (72 h) amounted to 89.14 ± 0.21%.
For the compound `CN(C)c1cc(NC(=O)CNC(C)(C)C)c(O)c2c1C[C@H]1C[C@H]3[C@H](N(C)C)C(O)=C(C(N)=O)C(=O)[C@@]3(O)C(O)=C1C2=O` [Tigecycline] + CCCCNC(=O)OCC#CI [3-iodo-2-propynyl butylcarbamate (IPBC)], the growth yield amounted to 80.7 ± 3.5% (40 h) and 79 ± 2% (72 h).
As to `N=C(N)NC(=N)NCCc1ccccc1` [Phenformin hydrochloride] + CCCCNC(=O)OCC#CI [3-iodo-2-propynyl butylcarbamate (IPBC)], the growth yield runs as follows: (40 h) 86.25 ± 0.48%; (72 h) 92 ± 2.4%.
The corresponding values for `N=C(NCCCCCCNC(=N)NC(=N)Nc1ccc(Cl)cc1)NC(=N)Nc1ccc(Cl)cc1` [Chlorhexidine] + CCCCNC(=O)OCC#CI [3-iodo-2-propynyl butylcarbamate (IPBC)] are 4.61 ± 0.16% and 3.67 ± 0.32%.
For `CC(C)NC(=N)NC(=N)Nc1ccc(Cl)cc1` [Proguanil hydrochloride] + CCCCNC(=O)OCC#CI [3-iodo-2-propynyl butylcarbamate (IPBC)], in that order: 92.8 ± 2.2% and 104 ± 1.8%.
